About 83,000 compounds went through this panel and 20% of them were active in at least one assay; those are over-represented in the sample as a whole.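 For each line, cells grew in 96-well plates with the test compound present at a single concentration for 48 hours.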 The source made the active and inactive calls.

The subject of the assay is A549/ATCC NSCLC. The assay is described as follows: NCI-60 one-dose screen, 48 h (100 = growth as untreated, 0 = no growth, -100 = all killed). Conditions: 10 µM unless noted. The procedure:
Growth inhibition of the A549/ATCC human Non-Small Cell Lung tumor cell line is measured as a screen for anti-cancer activity. Cells are grown in 96 well plates and exposed to the test compound for 48 hours. Compounds are tested at a single concentration, which is 10^-5 M for most compounds. The reported endpoint is percent growth (GI% or GIPRCNT), where numbers from 0 - 100% represent growth inhibition, and numbers from -100% - 0 represent cell death. For example, a value of 40 represents 60% growth inhibition. A value of 0 means no net growth occurred over the course of the experiment. A value of -40 indicates 40% of cells at the beginning of the experiment died by the end of the experiment. A value of -100 means all cells are dead at the end of the experiment.
NCI-60 Human Tumor Cell Lines Screen was performed using the standard one-dose NCI protocol, which is described in more detail at https://dtp.cancer.gov/discovery_development/nci-60/default.htm.
Compounds with GIPRCNT values below 10 were considered active. Activity score was based on GIPRCNT using the following formula: […]
Score is 0 for GIPRCNT values of 100 or above, 50 for GIPRCNT values of 0, and 100 for GIPRCNT values of -100.
Regarding `Cc1[nH]c(C(=O)Nc2ccc(C(N)=O)cc2N2CCOC(C)C2)c(Cl)c1Cl` (stereo not given), the growth is 99.6% (inactive).

On to `Cc1ccc(S(=O)(=O)NCCCNc2nc(Nc3ccc(N4CCN(C)CC4)cc3)nc3ccsc23)cc1`, for which the growth was 37.1% (inactive). Then `CC(C)(O)c1cncc(-c2ccc3ncc(C#N)c(N4CCc5cc(F)c(Cl)cc54)c3c2)c1`, with 6.02% (active).

`O=C(/C=C/c1cccc(F)c1)c1cccc(OCCCOc2cccc(C(=O)/C=C/c3cccc(F)c3)c2)c1`: the growth was 69.8% (inactive).

Turning to `COC(=O)[C@@H](Cc1c[nH]c2ccccc12)NC(=O)CCCCOc1cc(O)c2c(=O)cc(-c3ccccc3)oc2c1`, the growth was 86.7% (inactive).

With `CN1CCN(Cc2ccc(NC(=O)c3cncc(C#Cc4cnc5ccc(OC6CCOCC6)nn45)c3)cc2C(F)(F)F)CC1`, the growth was -77.3% (active).

In the case of `O=C1Nc2cc(Cl)ccc2/C1=C\c1ccc(OCc2ccccc2)cc1`, the growth is 105% (inactive). With `CN1CCN(Cc2ccc(NC(=O)c3cncc(C#Cc4cnc(N)nc4)c3)cc2C(F)(F)F)CC1` the figure was 38% (inactive); with `CCCCc1nc2c(N)nc3ccccc3c2n1Cc1ccc(OC)cc1`, 65.8% (inactive); with `C#Cc1cc(C(=O)Nc2ccc(CNCCN3CCOCC3)c(C(F)(F)F)c2)ccc1C`, 87.7% (inactive). With `CCN(CC)c1ccc(/C=N/NC(=O)c2ccc(S(N)(=O)=O)cc2)c(O)c1` the figure was 16% (inactive); with `COc1ccc(-c2cc(-c3ccc(N4CCOCC4)cc3)n3c(n2)nc2ccccc23)cc1OC`, 82.5% (inactive); with `Cc1ccc(C(=O)CSc2nnc(-c3ccc(-c4ccc(Cl)cc4)nc3C)o2)cc1`, 106% (inactive). For the compound `C#C[C@]1(O)CC[C@H]2[C@@H]3CC=C4c5sc(Nc6cccc(F)c6)nc5CC[C@]4(C)[C@H]3CC[C@@]21C`, the growth was 32.6% (inactive).

In the case of `CCOC(=O)Nc1ccc2c(ccn2C(=O)c2cccc(F)c2)c1`, the growth was 47.6% (inactive). With `COc1cc(OC)cc(-c2cc(-c3c[nH]c4ccccc34)nc(-c3c[nH]c4ccccc34)c2C#N)c1` the figure was 98.5% (inactive); with `COc1ccc(/C=N/NC(=O)CSc2nc(-c3cnccn3)cc(-c3cccs3)c2C#N)cc1`, 50.5% (inactive). With `COC(=O)c1cccc(NC2=C(Cl)C(=O)c3nc(C)ccc3C2=O)c1` the figure was 102% (inactive). For the compound `CC1(C)C=Cc2cc(/C(N)=N/C(N)=N/c3nc4ccccc4s3)ccc2O1`, the growth is 67% (inactive). Turning to `CN1c2ccccc2Sc2cc(/C=N/Nc3ccnc4cc(Cl)ccc34)ccc21`, the growth was 83.3% (inactive).

In the case of `COc1cc(C(=O)c2cc(C(C)=O)c3cccc(C)n23)cc(OC)c1OC`, the growth was 50.2% (inactive).

Consider `O=c1nc(Nc2ccc([N+](=O)[O-])cc2O)sc2ccccc12`, for which the growth is 41.7% (inactive).

Turning to `N#Cc1nc(-c2ccccc2)oc1N1CCC(C2(C(F)(F)F)N=N2)CC1`, the growth is 99.8% (inactive).

Consider `O=C(CCCCCC/C=C\c1csc(Br)n1)NO`, for which the growth is 91.9% (inactive). With `Cn1c(SCC(=O)c2ccc(F)cc2)nc2ccccc2c1=O` the figure was 104% (inactive); with `Cc1ccccc1N1CCN(C2=C(Cl)C(=O)c3ncccc3C2=O)CC1`, 99.6% (inactive).

Turning to `CCN(CC)CCOc1ccc(C(=C(c2ccccc2)C2CCCC2)c2ccc(OCCN(CC)CC)cc2)cc1`, the growth is 37.4% (inactive).

As to `CCc1cc(OC(=O)N2CCC(N3CCCCC3)CC2)ccc1Nc1cc(-c2ccc(-n3cccn3)cc2)[nH]n1`, the growth was 53.8% (inactive). With `O=C1CSC(c2cn(-c3ccccc3)nc2-c2ccc(Cl)cc2)N1c1ccccc1` (stereo not given) the figure was 98.1% (inactive); with `C#Cc1cc(OC)c(C(=O)Nc2ccc(F)cc2C(=O)Nc2cccc(S(=O)(=O)C(F)(F)F)c2)cn1`, -7.6% (active); with `C#C[C@]1(O)CC[C@H]2[C@@H]3CC=C4c5sc(N(C)c6ccccc6)nc5CC[C@]4(C)[C@H]3CC[C@@]21C`, 69% (inactive). Regarding `CCN(CC)S(=O)(=O)c1ccc(-c2nc(C(Cl)Cl)nc3cc(-c4ccc(F)cc4)nn23)cc1`, the growth was 17.8% (inactive).

Regarding `C[C@@H]1OCC2(CCN(c3cnc(C(=O)Nc4cc(F)cc5cccnc45)cn3)CC2)[C@@H]1N`, the growth was 82.2% (inactive). As to `NC(=O)n1c(=O)n(-c2cccc(C(F)(F)F)c2)c(=O)c2cc(-c3ccc(F)cc3F)ccc21`, the growth was 4.69% (active).

In the case of `Cc1cc(Br)ccc1-n1cc(C#N)c(N)c1C(=O)c1ccc(Br)cc1`, the growth was 105% (inactive). Then `CN(C)CCCOc1ccc(C(=C(c2ccccc2)C2CCCC2)c2ccc(OCCCN(C)C)cc2)cc1`, with -79.2% (active). Then `CN(C)c1cccc2c(S(=O)(=O)Nc3cccc(-c4csc(NC(=O)CCCCCN5CCN(CCO)CC5)n4)c3)cccc12`, with 74.9% (inactive); and `O=C(CSc1nc2ccccc2c(=O)n1-c1ccc(Cl)c(Cl)c1)Nc1ccc(S(=O)(=O)Nc2ccc(Cl)nn2)cc1`, with 91.9% (inactive); and `CNC(=O)c1cc(-c2ccc(NC(=S)Nc3cccc(C(F)(F)F)c3)cc2)nc2cccnc12`, with 96.9% (inactive).

As to `CNC(=O)c1cc(N2CCc3cc(NC(=O)Nc4ccc(N5CCOCC5)c(C(F)(F)F)c4)ccc32)ccn1`, the growth was 43.7% (inactive).

Values taken from PubChem BioAssay (NCI).
